Compound activity from PubChem.
Compounds with a hit are over-represented: about 3.4% of the library has one in this group of screens.
Ecoli rRNA inh = selective bacterial rRNA inhibition in E. coli | E. coli WT GFP vs humanized-ribosome RFP mutants, fluorescence, 24 h; hits give low values; DMSO median 0, no signal -100 | GFP signal change (wild-type ribosome), % (test concentration not listed) | actives 1.6% (n = 350,000) | AID 720706;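 active = significant combined selectivity score with lowered wild-type GFP, culture density cut under 30%, mutant RFP and density less affected; inactive = any of these conditions unmet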
PGC1a acetyl inh = modulators of PGC1a acetylation; U2OS PGC1a acetylation, AlphaScreen anti-acetyl-lysine; with virally co-expressed GCN5 acetyltransferase; inhibition, % at 15.6 µM; actives 0.17% (n = 350,000); AID 651687;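 active = every replicate shows inhibition of at least 40%; inconclusive = mean inhibition at least 40% but some replicate below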;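 also: 0% = neutral control wells and 100% = positive control wells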
PAX8 reporter = inhibitors of PAX8 transcriptional activity in RMG-I cells; RMG-I TPO-luciferase reporter, SteadyGlo, 24 h; inhibition, % at 12.6 µM; actives 1.2% (n = 360,000);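 active = mean replicate inhibition at least 60% with every replicate also reaching 60%; inconclusive = only one of the two criteria is met; inactive = mean below 60% and not all replicates reaching 60%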;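 also: luciferase light reporting Pax8 driven TPO promoter activity; plate controls were median of neutral control wells for no effect and mitoxantrone controls for full effect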
LGR2 antag = blocks bursicon-induced cAMP signaling via Drosophila LGR2. HEK293 LGR2, CRE-luciferase, bursicon-stimulated, 4 h. inhibition, % at 9.99 µM. actives 0.35% (n = 380,000). AID 720647;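 active = drop in luminescence signal, shown as inhibition above about 50% in the replicate tests, limit read from the data, passing the limit was not always enough; inconclusive = probably only some replicates passing the limit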;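 also: agonist challenge used bursicon conditioned medium at about half maximal strength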
SIRT5 block = inhibitors of human sirtuin-5 desuccinylase. Purified SirT5, succinyl-peptide AMC, trypsin-coupled fluorescence. Q9NXA8. actives 1.1% (n = 330,000). inhibition, % at 15 µM; in the data active = inhibition above about 15%; inconclusive = no clear call, values can overlap the other calls
Target sequence (Q9NXA8 whole entry, looked up): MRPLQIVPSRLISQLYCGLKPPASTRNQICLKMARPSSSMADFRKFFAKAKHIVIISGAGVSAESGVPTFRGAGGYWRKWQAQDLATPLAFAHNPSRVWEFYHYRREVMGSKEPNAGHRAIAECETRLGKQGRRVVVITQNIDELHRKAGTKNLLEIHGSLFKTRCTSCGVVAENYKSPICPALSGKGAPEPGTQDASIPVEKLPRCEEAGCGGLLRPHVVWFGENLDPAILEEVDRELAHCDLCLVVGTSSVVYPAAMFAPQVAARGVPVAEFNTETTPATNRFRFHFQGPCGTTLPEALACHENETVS
EWS-Fli inh = EWS/Fli transcriptional activity inhibition | actives 0.67% (n = 350,000) | A673 NR0B1-luciferase reporter, viability-normalised | inhibition, % at 12.6 µM;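 active = mean inhibition of at least 50% after viability correction, with every replicate also passing that limit; inconclusive = mean reaches 50% but only one of two replicates passes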;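 also: firefly luciferase signal divided by Alamar Blue viability fluorescence both relative to DMSO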
Starred values were filed as active, the others as inactive; u = inconclusive; x = not tested or not shown; ! = a repeat was not active.

SMILES	Ecoli rRNA inh	PGC1a acetyl inh	PAX8 reporter	LGR2 antag	SIRT5 block	EWS-Fli inh
CC=Cc1ccc2n(c1=O)C[C@H]1[C@H](CO)[C@@H](C(=O)NCCC)[C@@H]2N1Cc1ccccc1 (mixture of isomers)	2	x	4	0	-6	-2
C[C@@H]1CN([C@H](C)CO)S(=O)(=O)c2ccc(C#CC3CCCCC3)cc2O[C@@H]1CN(C)C	-25	-36	x	1	-5	10
CCN(CC)S(=O)(=O)c1ccc(N/N=C/c2cc(OC)ccc2O)nc1	3	x	68*	-5	-3	8
COc1ccc2c3c(n(C)c2c1)[C@@H](CO)N(C(=O)CN(C)C)CC31CN(C(=O)NC(C)C)C1	3	2	x	-5	x	2
C[C@H](CO)N1C[C@H](C)[C@@H](CN(C)Cc2ccc(-c3ccccc3)cc2)Oc2c(NS(=O)(=O)c3ccccc3)cccc2C1=O	1	-15	-2	16	16*!	-9
C[C@H]1CN([C@@H](C)CO)C(=O)c2ccccc2-c2ccccc2CO[C@@H]1CN(C)Cc1cccc(C(F)(F)F)c1	-11	-4	32	13	19*	13
Cc1ccccc1OCCNC(=O)c1ccccc1Sc1ccccc1C#N	x	1	x	x	x	x
COC(=O)c1c(-c2ccc(OC)cc2)oc2ccc(-c3cc(OC)c(OC)c(OC)c3)cc12	9	8	5	19	23*	6
O=C(Nc1cc(F)ccc1F)N[C@H]1CC[C@@H](CCn2cc(C3CCCC3)nn2)O[C@H]1CO	-8	-1	24	1	-2	x
COc1ccc(C[C@H]2CCn3cc(nn3)COCCNC2=O)cc1	2	x	x	x	x	x
CCSc1nc2ccccc2n1C(=O)/C=C/c1ccc(OC)c(OC)c1	x	1	64*	u	x	x
Cc1cccc(C)c1-c1ccc(CN2C(CC(C)C)C(=O)N(Cc3cn(CC4CCCCC4)nn3)CCS2(=O)=O)cc1 (stereo not given)	7	2	70*	0	-3	0
COc1ccc(CN(C)C[C@@H]2OCCCC[C@@H](C)Oc3ccc(NC(=O)Nc4ccccc4)cc3C(=O)N([C@@H](C)CO)C[C@H]2C)cc1	5	-6	-11	9	x	1
O=C(COc1ccc(Cl)cc1Cl)OCC(=O)N1CCCc2ccccc21	1	x	2	-15	1	-5
COc1ccc(C(=O)O/N=C(\N)c2ccc(Br)cc2)cc1	21	-1	-78	-95	-5	-96
CC(C)CC#Cc1ccc2c(c1)O[C@@H](CN(C)C(=O)Cc1ccccc1)[C@@H](C)CN([C@H](C)CO)S2(=O)=O	-3	-11	x	-11	0	11
CN(C)C(=O)C[C@H]1C=C[C@H](NC(=O)NC2CCCCC2)[C@@H](CO)O1	3	9	5	-2	7	3
Nc1nc(Sc2ccc([N+](=O)[O-])c3nonc23)c2[nH]cnc2n1	13	2	97*	x	x	27
COc1ccc(CC(=O)NCC2CCCN(Cc3ccc(OC(F)(F)F)cc3)C2)cc1 (stereo not given)	x	-25	10	x	21*	-3
COc1cccc(S(=O)(=O)NCC(=O)Nc2ccc(C(C)(C)C)cc2)c1	-17	-2	88*	2	-1	5
CN(C)CCCNC(=O)C[C@H]1CC[C@H](NS(=O)(=O)c2ccccc2)[C@@H](CO)O1	3	-5	-8	-27	0	-3
Cc1[nH]n(-c2ccccc2)c(=O)c1N=Nc1ccc(F)cc1	6	5	-2	-4	-3	-42
O=C(Nc1cc(F)ccc1F)N1CC(=O)N2[C@@H](CO)[C@@H](c3ccc(C#CC4CCCCC4)cc3)[C@@H]2C1	-2	4	60	19	21*	0
CCCC(=O)Nc1ccc2c(c1)OC[C@H](C)N(Cc1nccs1)C[C@@H](C)[C@@H](OC)CN(C)C2=O	-3	1	5	9	-2	4
Cc1ccc(CN(C)C[C@H]2OCc3cnnn3CCCC(=O)N([C@@H](C)CO)C[C@@H]2C)cc1	8	-1	-6	2	-1	0
SMILES	Ecoli rRNA inh	PGC1a acetyl inh	PAX8 reporter	LGR2 antag	SIRT5 block	EWS-Fli inh
C[C@@H]1CN([C@@H](C)CO)S(=O)(=O)c2ccc(C#Cc3ccncc3)cc2O[C@@H]1CN(C)C(=O)Nc1ccc2c(c1)OCO2	-7	-9	-21	-7	0	-13
COc1ccc([N+](=O)[O-])c(S(=O)(=O)c2ccccc2)n1	3	16	103*	104*	x	25
COc1ccccc1C1CC(c2ccco2)=NN1c1ccccc1 (stereo not given)	-1	x	80*	-11	x	6
Cc1cc(C(=O)Nc2ccc3c(c2)C(=O)N(C)[C@H]2CC[C@@H](CC(=O)NCc4ccc(-c5ccccc5)cc4)O[C@@H]2CO3)no1	4	x	65*	15	2	14
COCC(=O)Nc1ccc2c(c1)C(=O)N(C)C[C@@H](OC)[C@H](C)CN(Cc1cccc(F)c1)[C@@H](C)CO2	-7	0	6	15	-1	5
COc1ccc(NC(=O)Nc2ccc3c(c2)C(=O)N([C@@H](C)CO)C[C@H](C)[C@H](CN(C)Cc2ccc(-c4ccccc4)cc2)O3)cc1	-4	1	x	15	20*	-7
O=C(N[C@H]1CC[C@@H](CC(=O)N2CCOCC2)O[C@@H]1CO)c1ccccn1	1	4	x	8	0	x
COc1ccc2c3c([nH]c2c1)[C@H](CO)N(C(=O)c1cccnc1)CC31CCN(C(=O)c2cccnc2)CC1	3	2	-22	-4	-3	-4
C[C@H]1CN([C@@H](C)CO)C(=O)Cc2cc(NC(=O)CCC(F)(F)F)ccc2O[C@H]1CN(C)S(=O)(=O)c1ccc(F)cc1	1	0	13	10	-3	57*!
CCCNC(=O)N1CC2(C1)CN(C(=O)COC)[C@@H](CO)c1[nH]c3cc(OC)ccc3c12	8	8	-31	-14	-6	-7
C[C@@H]1CCCCO[C@H](CN(C)S(=O)(=O)c2cccs2)[C@H](C)CN([C@@H](C)CO)C(=O)c2cc(NC(=O)C3CCCCC3)ccc2O1	-4	-8	x	28	5	5
C[C@@H]1CN([C@H](C)CO)C(=O)c2cccc(NS(=O)(=O)c3cn(C)cn3)c2O[C@@H]1CN(C)Cc1ccc(Oc2ccccc2)cc1	2	1	x	4	0	0
CC(=O)NC[C@H]1[C@H](c2ccc(C3=CCCCC3)cc2)[C@H](CO)N1C(=O)NC(C)C	-2	3	9	2	x	-1
Cc1ccc(C(=O)NCCC(=O)N2CCC3(CC2)NCCc2[nH]cnc23)cc1C	0	9	-25	2	28*	x
COc1cc(N=C2C(=O)N3CCCc4cccc2c43)cc(OC)c1	x	x	6	4	x	x
COc1ccccc1C(=O)NCCC(=O)Nc1ccc(OC(F)(F)F)cc1	5	-18	14	3	102*	9
CCS(=O)(=O)c1ccc(OC)c(N=Nc2ccc(O)c3ncccc23)c1	16	11	50	19	-1	0
Cc1cc(Nc2cc(Cl)nc(Sc3ccc(NC(=O)C4CC4)cc3)n2)n[nH]1	-54	x	75*	4	-4	39
O=C(C[C@H]1C[C@H]2c3cc(NC(=O)CC4CC4)ccc3O[C@H]2[C@@H](CO)O1)NCc1cccnc1	-2	-2	x	9	-3	1
COc1ccc(S(=O)(=O)Cc2ccc(C(=O)N3CCN(c4cc(Cl)ccc4C)CC3)o2)cc1	-17*	0	10	5	x	-7
CC(C)CC#Cc1ccc2c(c1)O[C@@H](CN(C)Cc1ccccc1F)[C@@H](C)CN([C@@H](C)CO)S2(=O)=O	0	4	x	11	16*	2
COc1ccc(-c2ccc(C3[C@@H]4CN(C(=O)Nc5cccc(F)c5)C[C@H]3N4)cc2)cc1 (stereo not given in full)	-53	-64	100*!	-22	6	9
